Test results reported in PubChem BioAssay AID1159580 (chemical genetic matrix, 2015).
The campaign covered roughly 5,500 compounds. About 2,000 (36%) were called active. Another 18% or so got no clear call; they are omitted. Rule as the data show it: active = normalized growth mostly below about 0.91 (no sharp cut-off); inconclusive = no clear call, values can overlap the other calls; inactive = mostly above about 0.92. Some of the results follow.

Experiment: chemical genetic growth profiling, strain panel (AID 1159580);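 also: tested at 20 µM; growth read once vehicle control cultures reached saturation at 30 °C; 1 = growth at the plate median or of vehicle wells; lower values mean less growth of the strain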
Settings: growth OD

Measured: normalized growth

COc1ccc(-c2c(O)c3c(OC)c4c(cc3oc2=O)OC(C)(C)C=C4)cc1
inactive: S. cerevisiae deletion strains, locus YJL187C, strain SWE1, active compounds read low 0.952 | S. cerevisiae deletion strains, locus YJR066W, strain TOR1, active compounds read low 0.934 | S. cerevisiae deletion strains, locus YKL009W, strain mrt4, active compounds read low 0.935 | S. cerevisiae deletion strains, locus YKL068W, active compounds read low 0.969 | S. cerevisiae deletion strains, locus YKL085W, strain MDH1 (second series), active compounds read low 0.97 | S. cerevisiae deletion strains, locus YKL085W, strain MDH1, active compounds read low 0.97 | S. cerevisiae deletion strains, locus YKL160W, strain elf1, active compounds read low 0.936 | S. cerevisiae deletion strains, locus YKR001C, strain vps1, active compounds read low 0.97 | S. cerevisiae deletion strains, locus YKR026C, strain gcn3, active compounds read low 0.947 | S. cerevisiae deletion strains, locus YKR091W, strain srl3, active compounds read low 0.954 | S. cerevisiae deletion strains, locus YLL001W, strain dnm1, active compounds read low 0.968 | S. cerevisiae deletion strains, locus YLL026W, active compounds read low 0.959 | S. cerevisiae deletion strains, locus YLL041C, strain sdh2, active compounds read low 0.942 | S. cerevisiae deletion strains, locus YLR027C, strain aat2, active compounds read low 0.965 | S. cerevisiae deletion strains, locus YLR039C, strain RIC1, active compounds read low 1.01 | S. cerevisiae deletion strains, locus YLR058C, strain SHM2, active compounds read low 0.949 | S. cerevisiae deletion strains, locus YLR102C, strain apc9, active compounds read low 0.958 | S. cerevisiae deletion strains, locus YLR113W, strain HOG1, active compounds read low 0.907 | S. cerevisiae deletion strains, locus YLR221C, strain rsa3, active compounds read low 0.962 | S. cerevisiae deletion strains, locus YLR258W, strain gsy2, active compounds read low 0.962 | S. cerevisiae deletion strains, locus YLR262C, strain YPT6 (second series), active compounds read low 0.885 | S. cerevisiae deletion strains, locus YLR262C, strain YPT6, active compounds read low 0.987 | S. cerevisiae deletion strains, locus YLR268W, strain sec22, active compounds read low 0.91 | S. cerevisiae deletion strains, locus YLR320W, strain mms22, active compounds read low 0.921 | S. cerevisiae deletion strains, locus YLR330W, strain CHS5, active compounds read low 0.96 | S. cerevisiae deletion strains, locus YLR342W, strain FKS1, active compounds read low 0.939 | S. cerevisiae deletion strains, locus YLR357W, strain rsc2, active compounds read low 1 | S. cerevisiae deletion strains, locus YLR370C, strain arc18, active compounds read low 0.95 | S. cerevisiae deletion strains, locus YLR371W, strain rom2, active compounds read low 0.98 | S. cerevisiae deletion strains, locus YLR384C, strain iki3, active compounds read low 0.954 | S. cerevisiae deletion strains, locus YML016C, strain PPZ1, active compounds read low 0.958 | S. cerevisiae deletion strains, locus YML120C, strain ndi1, active compounds read low 0.964 | S. cerevisiae deletion strains, locus YML124C, strain tub3, active compounds read low 0.96 | S. cerevisiae deletion strains, locus YMR058W, strain fet3, active compounds read low 0.961 | S. cerevisiae deletion strains, locus YMR078C, strain ctf18, active compounds read low 0.942 | S. cerevisiae deletion strains, locus YMR125W, strain sto1, active compounds read low 0.971 | S. cerevisiae deletion strains, locus YMR129W, active compounds read low 0.95 | S. cerevisiae deletion strains, locus YMR205C, strain PFK2, active compounds read low 0.909 | S. cerevisiae deletion strains, locus YMR223W, strain ubp8, active compounds read low 0.928 | S. cerevisiae deletion strains, locus YMR231W, strain pep5, active compounds read low 0.95 | S. cerevisiae deletion strains, locus YMR307W, strain GAS1, active compounds read low 1.1 | S. cerevisiae deletion strains, locus YNL067W, strain RPL9B, active compounds read low 0.967 | S. cerevisiae deletion strains, locus YNL071W, strain lat1, active compounds read low 0.922 | S. cerevisiae deletion strains, locus YNL128W, strain TEP1, active compounds read low 0.997 | S. cerevisiae deletion strains, locus YNL183C, strain NPR1, active compounds read low 0.911 | S. cerevisiae deletion strains, locus YNL209W, strain ssb2, active compounds read low 0.959 | S. cerevisiae deletion strains, locus YNL233W, strain BNI4, active compounds read low 0.965 | S. cerevisiae deletion strains, locus YNL248C, strain rpa49, active compounds read low 0.967 | S. cerevisiae deletion strains, locus YNL250W, strain rad50, active compounds read low 0.913 | S. cerevisiae deletion strains, locus YNL271C, strain bni1, active compounds read low 1 | S. cerevisiae deletion strains, locus YNL298W, strain CLA4, active compounds read low 0.962 | S. cerevisiae deletion strains, locus YNL322C, strain KRE1 (second series), active compounds read low 0.961 | S. cerevisiae deletion strains, locus YNL322C, strain KRE1, active compounds read low 0.949 | S. cerevisiae deletion strains, locus YNR049C, strain mso1, active compounds read low 0.965 | S. cerevisiae deletion strains, locus YNR052C, strain pop2, active compounds read low 0.946 | S. cerevisiae deletion strains, locus YOL012C, strain htz1 0.954 | S. cerevisiae deletion strains, locus YOR001W, strain rrp6, active compounds read low 0.969 | S. cerevisiae deletion strains, locus YOR061W, strain CKA2, active compounds read low 0.952 | S. cerevisiae deletion strains, locus YOR069W, strain VPS5, active compounds read low 0.952 | S. cerevisiae deletion strains, locus YOR070C, strain gyp1, active compounds read low 0.94 | S. cerevisiae deletion strains, locus YOR080W, strain dia2, active compounds read low 0.971 | S. cerevisiae deletion strains, locus YOR083W, strain WHI5, active compounds read low 0.953 | S. cerevisiae deletion strains, locus YOR106W, strain vam3, active compounds read low 0.971 | S. cerevisiae deletion strains, locus YOR136W, strain idh2, active compounds read low 0.959 | S. cerevisiae deletion strains, locus YOR144C, strain elg1, active compounds read low 0.942 | S. cerevisiae deletion strains, locus YOR184W, strain ser1, active compounds read low 0.971 | S. cerevisiae deletion strains, locus YOR231W, strain MKK1, active compounds read low 0.969 | S. cerevisiae deletion strains, locus YOR265W, strain rbl2, active compounds read low 0.937 | S. cerevisiae deletion strains, locus YOR270C, strain vph1, active compounds read low 0.923 | S. cerevisiae deletion strains, locus YOR290C, strain snf2, active compounds read low 0.938 | S. cerevisiae deletion strains, locus YPL051W, strain arl3, active compounds read low 0.951 | S. cerevisiae deletion strains, locus YPL078C, strain atp4, active compounds read low 0.967 | S. cerevisiae deletion strains, locus YPL106C, strain sse1, active compounds read low 1.01 | S. cerevisiae deletion strains, locus YPL240C, strain hsp82, active compounds read low 0.95 | S. cerevisiae deletion strains, locus YPL241C, strain CIN2, active compounds read low 0.938 | S. cerevisiae deletion strains, locus YPL256C, strain CLN2, active compounds read low 0.933 | S. cerevisiae deletion strains, locus YPR141C, strain kar3, active compounds read low 0.958 | S. cerevisiae deletion strains, locus YPR167C, strain met16, active compounds read low 0.94 | S. cerevisiae deletion strains, strain wtn01, active compounds read low 0.958 | S. cerevisiae strains, strain wild type, active compounds read low 0.993
active: S. cerevisiae deletion strains, locus YLR418C, strain cdc73, active compounds read low 0.833 | S. cerevisiae deletion strains, locus YML032C, strain rad52, active compounds read low 0.901 | S. cerevisiae deletion strains, locus YNL307C, strain MCK1, active compounds read low 0.84 | S. cerevisiae deletion strains, locus YOL147C, strain pex11, active compounds read low 0.928 | S. cerevisiae deletion strains, locus YOR316C, strain cot1, active compounds read low 0.916 | S. cerevisiae deletion strains, locus YPR119W, strain clb2, active compounds read low 0.928 | S. cerevisiae deletion strains, locus YPR163C, strain tif3, active compounds read low 0.908
